Data from PubChem BioAssay AID651814 (National Center for Advancing Translational Sciences (NCATS), 2012).
About 590 (28%) of roughly 2,100 compounds were called active. Another 42% or so got no clear call; they are omitted. The call rests on the fitted dose curve; in most records, active means well fitted inhibition curve with a large enough effect; inconclusive means small, poorly fitted or top-dose-only effect; inactive means flat fitted curve, though single readings scatter. This is one part of the list.

biological target: DNA dC->dU-editing enzyme APOBEC-3F (Homo sapiens) (UniProt Q8IUX4); experiment: qHTS for inhibitors of Vif-A3F interactions: Cherry picks; details: HeLa A3F-eYFP + Vif (tagged APOBEC3F with the HIV-1 protein that degrades it), eYFP fluorescence, 24 h; further: nearly all actives have a fitted effect of over 70% in size;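 on max response: % of control where 0% means no effect; active compounds raise eYFP fluorescence by blocking Vif-driven A3F loss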
Sequence (Q8IUX4 whole entry, looked up): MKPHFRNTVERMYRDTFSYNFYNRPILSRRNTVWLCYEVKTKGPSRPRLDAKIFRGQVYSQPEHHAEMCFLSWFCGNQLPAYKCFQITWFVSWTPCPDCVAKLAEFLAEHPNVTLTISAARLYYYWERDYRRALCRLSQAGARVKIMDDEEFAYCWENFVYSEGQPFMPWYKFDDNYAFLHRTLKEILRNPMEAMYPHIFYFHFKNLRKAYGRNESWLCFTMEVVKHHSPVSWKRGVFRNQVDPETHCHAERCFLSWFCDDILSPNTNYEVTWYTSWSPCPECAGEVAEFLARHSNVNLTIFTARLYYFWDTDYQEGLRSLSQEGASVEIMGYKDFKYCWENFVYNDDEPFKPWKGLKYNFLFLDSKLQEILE
Method in brief: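 Read-out: yellow fluorescence (ex 488 nm, em 500-530 nm) by laser-scanning cytometer after 24 h compound exposure, several concentrations, at 37 deg C. Cells: HeLa line stably co-expressing Vif and C-terminally eYFP-tagged A3F; MG132 served as positive control.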
Potency means the concentration at half of the fitted maximal effect.

Compound	max response	Potency
CCCCCCCNc1ccc(/C=C/c2ccnc3ccccc23)cc1	–	20.6 µM (active)
CCCn1nnc(NC(=S)NC(=O)c2ccccc2OC)n1	0.308% (inactive)	–
CCOC(=O)c1ccc(NC(=O)CSc2nc(-c3cccs3)cc(C(F)(F)F)c2C#N)cc1	–	16.4 µM (active)
CCOc1ccc(CCNC(=O)c2ccc(Cn3c(=O)c4cccn4c4cccnc43)cc2)cc1	–	16.4 µM (active)
COc1ccccc1-c1noc(-c2ccc(NCc3ccco3)c([N+](=O)[O-])c2)n1	–	14.6 µM (active)
COc1ccc(-c2nc3c4ccccc4ccn3c2Cc2ccsc2)cc1OC	-2.92% (inactive)	–
COc1ccc(C(=O)C(C)[n+]2ccc(C)c3ccccc32)cc1[N+](=O)[O-] (stereo not drawn)	1.15% (inactive)	–
COC(=O)[C@@]1(Cc2ccccc2)[C@@H]2C(=CC(=O)[C@H]2CC(=O)C(=O)N(C)C)CN1C(=O)c1ccccc1	-26.2% (inactive)	–
Cc1ccc2[nH]cc(/C=C/c3cc[n+](C)cc3)c2c1	–	1.4 µM (active)
Cc1cc(C)nc(NC(=S)Nc2cccc(Cl)c2Cl)c1	-10.1% (inactive)	–
CN1C(=O)C(O)(C2COC(C)(C)CC2=O)c2cc(Br)ccc21 (stereo not drawn)	-0.16% (inactive)	–
O=[N+]([O-])c1cc(-c2nc(-c3ccccc3)no2)ccc1NCc1ccco1	–	8.2 µM (active)
COc1ccccc1N1N=C(c2ccc([N+](=O)[O-])cc2)CC1c1ccccc1 (stereo not drawn)	–	1.12 µM (active)
Cc1cc(C)c(NC(=O)Cn2c(=O)n(Cc3ccc(C(=O)NCc4ccco4)cc3)c(=O)c3sccc32)c(C)c1	–	14.6 µM (active)
CN(C)c1ccc(/C=C/c2cnnc3ccccc23)cc1	–	20.6 µM (active)
COc1ccc(OC)c(Nc2nc(-c3ccncc3)nc3ccccc23)c1	-10.6% (inactive)	–
COC(=O)c1ccccc1NC(=O)C1CC(=O)N(c2ccc(OC)cc2)C1 (stereo not drawn)	-29% (inactive)	–

Compound	max response	Potency
NC(=S)N/N=C/c1ccccc1OC(=O)/C=C/c1ccccc1	-3.11% (inactive)	–
CCN(Cc1ccccc1)c1ccc(/C=C(\C#N)c2ccccn2)cc1	-7.46% (inactive)	–
Cc1cc(C)cc(NC(=O)Cn2cc(C(=O)C3CCCCC3)c3ccccc32)c1	–	18.4 µM (active)
COc1cc(OC)cc(C(=O)Nc2ccc(N3CCN(C(=O)c4cccs4)CC3)cc2)c1	-11.5% (inactive)	–
O=C(Nc1ccc(Cl)cn1)c1cccc(S(=O)(=O)N2CCCCCC2)c1	-1% (inactive)	–
COc1cc2c(cc1OC)C1=CC(=O)C(=O)N1C(C)(C)C2	–	14 µM (active)
CN(C)C(=O)c1cccc(-c2cnc3c(NC=O)cc(-c4ccccc4F)cn23)c1	-4.66% (inactive)	–
O=S(=O)(Nc1nc2n(n1)C(c1ccccc1)C=C(c1ccc(Cl)cc1)N2)c1ccccc1 (stereo not drawn)	-9.71% (inactive)	–
COc1ccc(-c2ccc3c(c2)S(=O)(=O)c2cccc(C(=O)NCCOc4ccccc4)c2C3=O)cc1OC	–	15.8 µM (active)
N#CC1=C(N)C(C#N)(C#N)[C@H](c2c(F)cccc2F)[C@H]2CC3(CC=C12)OCCO3	–	20.6 µM (active)
CN(C)c1ccccc1-c1cc(NC=O)c2ncc(-c3cccc(C(F)(F)F)c3)n2c1	–	15.8 µM (active)
CN(C)c1ccc(/C=C2\SC(=S)N(Nc3ncc(C(F)(F)F)cc3Cl)C2=O)cc1	–	5.8 µM (active)
C/C(=N\NC(=O)c1cc(C)nc2ccccc12)c1ccncc1	-5.92% (inactive)	–
O=C(O)c1ccccc1N/N=C/c1c(Sc2nnnn2-c2ccccc2)nc2ccccn2c1=O	–	9.94 µM (active)
COc1cc(OC)cc(C(=O)Nc2ccccc2C(=O)NC2CC2)c1	-22.6% (inactive)	–
CCOC(=O)c1csc(NC(=O)c2cc(-c3ccccn3)nc3ccccc23)n1	-1.96% (inactive)	–
